HCV inh: inhibitors of hepatitis C virus infection; Potency, µM (titrated, usually from 41.8 µM), without a hit: top-dose activity change, negative = inhibition, hits mostly inhibitors; Huh7.5.1 HCVcc-Cre infection, luciferase reporter, 44 h; actives 3.4% (n = 340,000); active means well fitted inhibition curve with a large enough effect; inconclusive means small, poorly fitted or top-dose-only effect, or another doubt; inactive means no such curve, though single readings can be large or run the other way; further: potency means the concentration at half of the fitted maximal effect
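Infectious HCVcc-Cre (~0.5 moi) was added to cells just after compound, with cells seeded 4 h earlier at 1,000 per well. Luciferase activity after 44 h culture reported infection; substrate was incubated 15 min at room temperature before reading.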
HCMV inh: inhibitors of human cytomegalovirus. HFF cells, HCMV-luciferase reporter, 72 h; active compounds read low. activity change, negative = inhibition, % at 57.5 µM. actives 4.5% (n = 410,000); in the data active means activity change below about -60%; inconclusive means no clear call, values can overlap the other calls; inactive means above about -39%
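Luciferase read-out from HCMV-luciferase-infected HFFs (MOI 1 PFU/cell) 72 h post infection at 37C; compounds added after 16 h cell attachment; activity normalized between buffer-only basal and Salinomycin (10uM) inhibitor controls.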
FMDV antiviral: antivirals against foot and mouth disease virus. actives 1.2% (n = 410,000). Potency, µM (highest dose often 57.9 µM), inactives show at the highest dose activity change, negative = inhibition, hits mostly inhibitors. FMDV antiviral cell-based qHTS. AID 1159524; calls by dose curve; tested in HEK293T cells; further: read-out not given here; potency means the concentration at half of the fitted maximal effect; nearly all actives have a fitted effect of over 45% in size
MARV entry inh: blocks Marburg virus binding to or entry into cells; Potency, µM (top dose mostly 37.8 µM), without a hit: at the highest dose activity change, negative = inhibition, hits mostly inhibitors; AID 540276; actives 1.8% (n = 300,000); Marburg virus pseudotyped entry inhibition, cell reporter; calls by dose curve; tested in HEK293 cells; further: potency means the concentration at half of the fitted maximal effect
LASV entry inh: Lassa virus entry inhibition | Lassa virus pseudotype entry inhibition, cell reporter | actives 1.2% (n = 300,000) | Potency, µM (titrated, usually from 37.9 µM), without a hit: at the top dose activity change, negative = inhibition, most hits filed as inhibitors; calls by dose curve; tested in HEK293 cells; further: potency means the concentration at half of the fitted maximal effect; nearly all actives have a fitted effect of over 50% in size
* hit, by the source's call; ? = inconclusive; nt = not tested or not shown; ! = a repeat was not active; [ ] = dose if it differs, or a comment. Most compounds without a hit are left out; they make up all but 7.9% or so of the library. On the % scale 0 is the no-effect control and ±100 the full control effect.

SMILES	HCV inh	HCMV inh	FMDV antiviral	MARV entry inh	LASV entry inh
N#CC(c1ccccc1O)N1N=C(c2ccccc2)CC1c1ccccc1 (stereo not drawn)	?	-61*	37%	nt	nt
CNC(=O)c1ccccc1NC(=O)c1cccc(S(=O)(=O)N2CCCCC2)c1	-12%	-38	3%	1%[46.1 µM]	-18%
Oc1ccccc1Nc1nc(-c2ccccc2)c2cc(Cl)ccc2n1	nt	-27	22%	4%[46.1 µM]	1%[46.1 µM]
O=C(c1ccc2c(c1)N(Cc1cccc(Cl)c1)C(=O)c1ccccc1S2(=O)=O)N1CCN(Cc2ccccc2)CC1	nt	-67*	-13%	nt	?
O=C(NCCc1ccccc1)c1ccccc1NC(=O)C1CC=CCC1C(=O)O (stereo not drawn)	27%	51	35%	?	-13%
O=C(N/N=C/c1cccnc1)c1ccc(O)cc1	-1%	5	3%	-2%[46.1 µM]	?
CC(C)c1ccc(NC(=S)N2CCCC(c3ccc(F)cc3)=N2)cc1	8%	-22	-10%	2.5µM*	-24%[46.1 µM]
O=C(CSc1nnnn1-c1ccc(Cl)cc1)Nc1cccnc1Cl	-29%	-71*	?	0%	5%
Cc1ccc(Cl)cc1N1CCN(C(=O)C2(S(=O)(=O)c3ccc(Cl)cc3)CC2)CC1	14µM*	31	?	-19%	1%
O=C(COC(=O)C12CC3CC(CC(O)(C3)C1)C2)Nc1cccc(Br)c1	3%	-102*	23%	3%	12%
CCOC(=O)CNC(=O)c1cc(-c2ccccn2)nc2c(C)c(Cl)ccc12	-10%	?	-16%	5µM*	-16%
O=C(c1cccc([N+](=O)[O-])c1)N1c2ncnn2C2(CCCCC2)[C@@H]2CCCC[C@@H]21	nt	0	?	1%[46.1 µM]	11%[46.1 µM]
CC(C)=NOCc1ccc(-c2cn([C@@H]3COC[C@@H]3O)nn2)cc1	nt	nt	nt	15%[14.2 µM]	nt
CC(C)c1ccc(NC(=O)CN2C(=O)c3cccc4cccc2c34)cc1	nt	-11	-11%	nt	-23%[46.1 µM]
COc1ccc(C(=O)Nc2ccnn2C2CCN(Cc3ccc4nonc4c3)CC2)cc1	-29%	-94*	-24%	nt	nt
O=[N+]([O-])c1cc([N+](=O)[O-])c2cccnc2c1Oc1ccccc1O	?	-28	16µM*	?	?
Cc1ncc2c(c1CNC(=O)CN1CCCCC1)CCN(C(=O)c1ccc(F)cc1Cl)C2	nt	nt	5%	nt	nt
O=C(O)c1ccc(NC2=C/C(=N/S(=O)(=O)c3ccccc3)c3ccccc3C2=O)cc1	6.3µM*	-101*	11µM*	4µM*	7.1µM*
CNC(=O)c1c(NC(=O)c2cc(=O)c3ccccc3o2)sc2c1CCC2	nt	31	22%	nt	-3%[46.1 µM]
COc1cc(CNC(C)c2ccccc2)cc(Cl)c1OCC(=O)Nc1ccccc1 (stereo not drawn)	11µM*	-39	?	nt	nt
O=[N+]([O-])c1ccc(NC(=S)NCc2ccc(F)cc2)cc1	?	-99*	-6%	?	?
CCOC(=O)c1c(NC(C)=O)sc2c(OCCN(CC)CC)c(Br)ccc12	13µM*	?	-3%	nt	nt
CCOC(=O)c1c(NC(=O)/C=C/c2ccc(C)cc2)sc(C(C)=O)c1C	nt	10	-18%	nt	?
CCN(CC)CCCNc1ccc2ncn3c4ccc(O)cc4c(=O)c1c23	?	-90*	?	?	?
c1ccc(-c2ccc(-c3n(-c4ccccn4)c4ccccc4[n+]3-c3ccccn3)cc2)cc1	?	-2	14µM*	?	?
SMILES	HCV inh	HCMV inh	FMDV antiviral	MARV entry inh	LASV entry inh
Cc1ccc(C)c(NC(=O)Cn2ncc3c([nH]c4ccccc43)c2=O)c1	nt	7	6%	nt	0%[46.1 µM]
CCOc1cc(C(=O)Nc2cccc(-c3nc4ccccc4o3)c2)cc(OCC)c1OCC	nt	4	0%	-21%[46.1 µM]	?
Nc1c(C(=O)Nc2ccc(C(=O)O)cc2)sc2nc3c(cc12)CCCC3	nt	27	16µM*	25%[46.1 µM]	?
O=C(c1cc2nc(-c3ccccc3)cc(-c3ccccc3)n2n1)N1CCCC1	?	1	45%	?	-17%[46.1 µM]
CC(C)c1ccccc1-n1c(SCC(=O)c2ccc3c(c2)NC(=O)CO3)nc2ccccc2c1=O	13µM*	-30	?	?	?
COc1ccc(CCn2c(N)c(C(=O)NCc3ccco3)c3nc4ccccc4nc32)cc1	?	-75*	-27%	?	?
CCN(Cc1ccc(C#CCCO)cc1)CC1CCCN(CCc2cccc(F)c2)C1 (stereo not drawn)	?	-24	-10%	nt	nt
